Experimental data taken from PMC4336329 (PLoS ONE, 2015).
Screen size: about 310,000 compounds; about 14,000 (4.5%) showed an effect of 50% or more. The effect is printed as a negative number. For the sample, strong results were picked, then their nearest neighbours and some compounds at random.

target: human ether-à-go-go-related gene (hERG) potassium channel (human, UniProt Q12809); test: primary screen, population patch clamp on CHO cells stably expressing hERG; higher = less effect of the substance
Sequence (Q12809 whole entry, looked up): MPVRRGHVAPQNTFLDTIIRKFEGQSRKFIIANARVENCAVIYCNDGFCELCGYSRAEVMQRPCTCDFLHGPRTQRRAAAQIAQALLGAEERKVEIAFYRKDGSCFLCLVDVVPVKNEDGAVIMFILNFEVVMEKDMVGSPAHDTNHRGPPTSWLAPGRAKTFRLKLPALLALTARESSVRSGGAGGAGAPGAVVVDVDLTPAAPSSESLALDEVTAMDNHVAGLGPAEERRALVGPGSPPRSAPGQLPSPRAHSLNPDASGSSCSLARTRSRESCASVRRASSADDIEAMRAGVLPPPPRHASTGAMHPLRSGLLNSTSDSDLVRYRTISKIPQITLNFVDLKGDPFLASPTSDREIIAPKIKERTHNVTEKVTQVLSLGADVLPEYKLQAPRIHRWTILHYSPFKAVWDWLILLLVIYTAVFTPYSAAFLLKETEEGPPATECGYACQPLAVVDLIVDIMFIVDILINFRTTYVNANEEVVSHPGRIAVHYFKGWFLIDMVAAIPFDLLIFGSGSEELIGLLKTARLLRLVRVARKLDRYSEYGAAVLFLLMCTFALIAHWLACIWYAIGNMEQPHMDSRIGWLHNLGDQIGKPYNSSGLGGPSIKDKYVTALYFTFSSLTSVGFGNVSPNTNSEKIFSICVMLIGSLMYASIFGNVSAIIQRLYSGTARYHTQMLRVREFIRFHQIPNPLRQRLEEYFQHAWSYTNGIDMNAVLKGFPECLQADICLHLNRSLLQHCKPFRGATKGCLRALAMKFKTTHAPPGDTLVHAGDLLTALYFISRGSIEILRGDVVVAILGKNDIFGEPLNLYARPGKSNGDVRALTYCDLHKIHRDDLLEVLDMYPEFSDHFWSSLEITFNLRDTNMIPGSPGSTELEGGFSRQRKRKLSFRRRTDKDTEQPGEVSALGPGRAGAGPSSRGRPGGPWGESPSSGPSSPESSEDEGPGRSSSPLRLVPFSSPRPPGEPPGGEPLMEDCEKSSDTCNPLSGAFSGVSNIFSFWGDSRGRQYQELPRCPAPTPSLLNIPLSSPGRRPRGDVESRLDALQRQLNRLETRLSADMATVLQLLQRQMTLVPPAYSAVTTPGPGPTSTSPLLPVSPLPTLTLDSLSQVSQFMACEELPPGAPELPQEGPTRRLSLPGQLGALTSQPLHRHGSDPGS
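Also: peak tail current of the secondary pulse compared with the same well before compound.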

Compound | hERG current change (%, negative = inhibition) at 10uM [%]
Cc1ccc2nc(NC(=O)CSCC(=O)OCC(=O)c3ccc(Br)cc3)sc2c1 | 16.5
O=C(NO)c1ccc(OC(F)F)cc1 | 7.91
CSc1ncccc1C(=O)OCC(=O)c1ccccc1 | 35
O=C(CSc1nncc(=O)[nH]1)NC1CCCCC1 | 27
CC(C)(C)NC(=O)CSC(=Nc1cccc(F)c1)NC#N | 8.94
O=C(CN1CCN(Cc2ccccc2)C1=O)NCCCN1CCOCC1 | 5.12
COC(=O)c1cc(NC2c3ccccc3C(=O)N2c2ccc(Cl)cn2)cc(C(=O)OC)c1 (centres unmarked) | 19.5
O=C(c1cc(-c2ccccc2)nn1CC1CC(c2cccnc2)=NO1)N1CCOCC1 (centres unmarked) | -4.25
Cc1nc2ccc(Br)cn2c1C(=O)N/N=C\c1ccccc1[N+](=O)[O-] | 27.6
Cc1ccn2c(NC(=O)c3cccs3)c(-c3ccccc3)nc2c1 | -0.701
Cc1cc(N2CC(C)OC(C)C2)n2cc(-c3ccccc3)nc2n1 (centres unmarked) | -61.7
C=CCn1c(SCC(=O)N2CCN(C(=O)c3ccco3)CC2)nc2sc(CC)cc2c1=O | -76.3
c1nc(N2CCCCC2)c2[nH]cnc2n1 | 9.4
Cc1ccc(NC(=S)N(CCCN2CCOCC2)Cc2cccs2)c(C)c1 | -11.7
CN(C)S(=O)(=O)c1ccc(Cl)c(NC(=O)CN2C(=O)NC3(CCc4ccccc43)C2=O)c1 (centres unmarked) | -18
CC(C)N1CCC(N2CCN(Cc3cc4c(cc3Cl)OCO4)CC2CCO)CC1 (centres unmarked) | -18.5
CCc1c(C)nc2ncnn2c1N1CCC(C(=O)NCc2ccc3c(c2)OCO3)CC1 | -68.7
O=C(CSc1nnc(COc2ccc(Cl)cc2)n1Cc1ccco1)c1ccccc1F | 13.1
Cc1ccc(OCCOCCNC(C)C)c(Br)c1.O=C(O)C(=O)O | -18.3

Compound | hERG current change (%, negative = inhibition) at 10uM [%]
COc1ccc2c(COC(=O)CC3Sc4ccccc4NC3=O)cc(=O)oc2c1 (centres unmarked) | -44.1
CCCCN=C(NNc1ccc(Br)cc1)C(=O)OCC | 3.69
CCOc1ccc(S(=O)(=O)N(C)c2ccc(OCC(=O)Nc3nccs3)cc2)cc1 | 10.1
CCCCCSc1cc(O)c(C(CNC)C(C)C)cc1OC.O=C(O)/C=C\C(=O)O (centres unmarked) | -12.9
CN1CCN(Cc2cc(Cl)c3cccnc3c2OC(=O)c2cccs2)CC1 | -53.3
Clc1ccc(-c2cn3nc4c(nc3n2)CCCC4)cc1 | -15.3
Cc1ccc(NC(=O)CN(C)C(=O)c2nn(C)c(=O)c3ccccc23)cc1 | -35.7
COc1ccccc1N1CCN(C2CC(=O)N(c3cccc(Br)c3)C2=O)CC1 (centres unmarked) | -53.7
Cc1nn(CCOc2ccccc2)c(=O)n1-c1ccc(Cl)cc1 | -3.66
CCc1ccccc1NC(=O)c1ccc(-c2csc(C)n2)cc1 | -12.4
O=C(CCN1c2ccccc2Sc2ccccc21)OCC(=O)N1CCN(C(=O)c2ccco2)CC1 | -66
CCOCCCN(C(=O)c1snc(C(N)=O)c1N)C(C(=O)NC1CCCC1)c1ccc(O)cc1 (centres unmarked) | 3.52
O=C(COc1ccc(Br)cc1CO)Nc1ccccc1 | -10.4
Cn1nc(C(=O)N2CCN(c3ccc([N+](=O)[O-])cc3)CC2)c2c1-c1ccccc1S(=O)(=O)C2 | -31.4
CCCNC(=O)OC[C@H]1O[C@H](CCO/N=C/[C@@H](OC)[C@H](C)/C=C/CC(=O)OC)C=C[C@@H]1Oc1ccc(OC)cc1 | -11.1
C=CCOC(=O)c1cn(CC)c2nc(C)ccc2c1=O | -5.77
COC(=O)c1cc(S(=O)(=O)N2CCN(c3ccc(F)cc3)CC2)c[nH]1 | 16.9
CCCCCCNC(=O)CCc1nc2cccnc2n1Cc1ccc(OC)cc1 | -63.6
CCCn1cc([C@@H]2C[C@H]3CN(Cc4cccc(Cl)c4)C(=O)[C@]34CCCN24)c(C)n1 | -67.3

Compound | hERG current change (%, negative = inhibition) at 10uM [%]
CC1CC(C)CN(S(=O)(=O)c2ccc(NC(=S)NC(=O)c3ccccc3)cc2)C1 (centres unmarked) | 8.01
CCOC(=O)N1CCN(C(=O)c2ccc(OC(C)=O)cc2)CC1 | 16
CCN(CC)S(=O)(=O)c1cc(NS(=O)(=O)c2cccc(Cl)c2Cl)ccc1C | -1.79
COc1ccc(CNC(=O)CN(Cc2ccc(C)cc2)S(=O)(=O)c2ccc(Cl)cc2)cc1 | -50.9
CCN1CCN(Cc2ccc(NC(=O)c3cc(NC(=O)C(=O)c4c[nH]c5ccccc45)cc(OC)c3)cc2C(F)(F)F)CC1 | 8.1
CC1=CC(C)C2(COC(=O)Nc3ccccc3)COC(C)C1C2C (centres unmarked) | -3.03
O=C(Nc1ccc(-c2nnn(CC(=O)N3CCN(C(=O)c4ccco4)CC3)n2)cc1)c1ccccc1F | -53.2
Cc1noc(NS(=O)(=O)c2ccc(NC(=O)CSc3nc4ccccc4s3)cc2)c1C | -2.99
COc1ccc(N2CCN(c3nc4ccccn4c(=O)c3/C=C(\C#N)S(=O)(=O)c3ccccc3)CC2)cc1 | -2.49
CC(NC(=O)COc1ccccc1Cl)c1ccccc1 (centres unmarked) | 7.82
Cc1nnc(SCC(=O)NNC(=O)CC#N)[nH]c1=O | -7.01
CCCC(C)NC(=O)c1cc(S(=O)(=O)N2CCCCCC2)ccc1OC (centres unmarked) | -54.4
CCOC(=O)N1CCN(c2c(NCc3ccccc3OC)c(=O)c2=O)CC1 | 0.238
COc1ccc2[nH]c(=O)c(CN(CCCN3CCOCC3)C(=O)NCc3ccccc3)cc2c1 | 8.39
O=C(/C=C/c1ccccc1[N+](=O)[O-])N1CCN(C(=O)c2ccco2)CC1 | -45.6
C/C=C\C=C\C(=O)N1CC2(CC(c3cccc(NC(=O)COc4ccc(Cl)cc4)c3)=NO2)C[C@H]1C(N)=O (some centres unmarked) | -76.9
CC(Sc1nnc(CN2CCCC2)n1Cc1ccccc1)C(=O)Nc1ccccc1 (centres unmarked) | -43.1
Cc1c(NC(=O)CSc2n[nH]c(-c3ccccc3)n2)c(=O)n(-c2ccccc2)n1C | 3.93
